A selection: hits, their analogues and other compounds. The true share with any hit is near 2%.
ADAM17 inh: ADAM17 inhibition, QFRET primary screen. recombinant ADAM17, EDANS/DABCYL FRET peptide cleavage. P78536. inhibition, % at 6.95 µM. 370,000 compounds, 0.83% hits;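 active means inhibition above the mean of compounds lying between control limits plus 3 SD, set per campaign, cut at about 8.5% in these data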;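 further: 0% = DMSO-only wells as the low control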
Target sequence (P78536 215-824 limits assumed): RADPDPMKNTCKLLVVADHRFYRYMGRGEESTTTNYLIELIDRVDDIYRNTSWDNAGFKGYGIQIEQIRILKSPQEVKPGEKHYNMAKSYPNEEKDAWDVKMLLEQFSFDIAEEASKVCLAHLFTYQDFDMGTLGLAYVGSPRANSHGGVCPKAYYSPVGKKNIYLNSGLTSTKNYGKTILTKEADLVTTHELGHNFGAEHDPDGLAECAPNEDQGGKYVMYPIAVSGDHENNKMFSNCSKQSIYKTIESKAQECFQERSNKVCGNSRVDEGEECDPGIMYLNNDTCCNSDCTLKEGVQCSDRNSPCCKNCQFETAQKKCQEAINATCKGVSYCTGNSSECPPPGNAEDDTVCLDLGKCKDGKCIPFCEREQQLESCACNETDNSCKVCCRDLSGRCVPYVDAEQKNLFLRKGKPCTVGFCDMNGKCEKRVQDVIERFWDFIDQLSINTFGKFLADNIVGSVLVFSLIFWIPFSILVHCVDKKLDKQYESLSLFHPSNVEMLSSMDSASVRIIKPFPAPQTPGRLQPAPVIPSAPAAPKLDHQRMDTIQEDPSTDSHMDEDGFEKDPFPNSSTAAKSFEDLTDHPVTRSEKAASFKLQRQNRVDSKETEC
FAS TE block: blocks the thioesterase domain of human fatty acid synthase; P49327; recombinant FAS-TE, OMFH fluorogenic substrate, fluorescence endpoint; inhibition, % at 15 µM; 360,000 compounds, 0.67% hits; AID 602261;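 active means compounds whose normalised, plate-corrected inhibition of enzyme fluorescence in the single-dose primary screen is 50% or more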;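 further: 0% = DMSO with enzyme and 100% = substrate without enzyme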
GC-A act: GC-A (human) enzyme activation; 370,000 compounds, 0.14% hits; P16066; HEK293 GC-A cells, cGMP TR-FRET, EC30 ANP; 0% at EC30 ANP, 100% saturating ANP; activation, % at 10 µM; in the data active means activation above about 40%
NPR2 activator: GC-B (human) receptor activation. 370,000 compounds, 0.11% hits. HEK293-GC-B cells, CNP EC30, cGMP TR-FRET; 0% at EC30 CNP, 100% saturating CNP. P20594. activation, % at 10 µM;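 active means activation at 10 µM reaching about 35% in either raw or pattern-adjusted values, limit read from the data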
ADAM10 inh: inhibits human ADAM10; 370,000 compounds, 0.62% hits; AID 720582; inhibition, % at 7 µM; O14672; recombinant ADAM10, EDANS/DABCYL FRET peptide cleavage, 3 h;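 active means inhibition above a per-campaign cutoff equal to the mean of compounds falling between control-based bounds plus 3 SD, cut at about 20% in these data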;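 further: 0% = DMSO wells while the 100% control is not disclosed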
ADAM10 confirm: confirmation of inhibitors of human ADAM10; shares compounds with ADAM10 inh; inhibition, % at 6.95 µM; ADAM10 QFRET peptide cleavage, EDANS fluorescence; 2,100 compounds, 1% hits;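 active means inhibition above about 20% chosen separately for each screening run, limit read from the data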;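 further: 0% = DMSO wells and 100% = marimastat wells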
ADAM17 ctr: inhibits human ADAM17 in ADAM10 exosite counter-screen; shares compounds with ADAM10 inh; ADAM17 QFRET peptide cleavage, EDANS fluorescence; inhibition, % at 6.95 µM; 2,100 compounds, 0.5% hits; AID 743214;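 active means mean triplicate inhibition above the solvent-only control wells' mean plus 3 SD, cut at about 12% in these data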;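 further: 0% = DMSO wells and 100% = marimastat wells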
ADAM10 ctr: inhibits human ADAM10 in ADAM17 exosite counter-screen; AID 743256; inhibition, % at 6.95 µM; shares compounds with ADAM17 inh; 2,900 compounds, 47% hits; recombinant ADAM10, EDANS/DABCYL FRET peptide cleavage, 3 h;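 active means mean inhibition over the triplicate runs exceeds the activity threshold set in the earlier primary screen, cut at about 20% in these data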;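 further: 0% = DMSO wells and 100% = marimastat wells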
ADAM17 confirm: human ADAM17 inhibition, confirmation; shares compounds with ADAM17 inh; recombinant ADAM17, EDANS/DABCYL QFRET peptide cleavage; inhibition, % at 6.95 µM; 2,900 compounds, 65% hits; AID 743257;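 active means mean inhibition across replicates above the hit cutoff set in the primary screen, cut at about 8.5% in these data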;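 further: 0% = DMSO wells and 100% = marimastat wells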
The depositor's hits bear a star.

What do the screens show for `CCCCC[C@H](C)N1C[C@@H](COCc2ccccc2)Oc2cc(N3CC[C@H](O)C3)ccc2S1(=O)=O`?
ADAM17 inh: 12.7*; FAS TE block: 24.3; GC-A act: 3.4; NPR2 activator: 0.3; ADAM10 inh: 20.7*; ADAM10 confirm: 10.8; ADAM17 ctr: 4.3; ADAM10 ctr: 29.8*; ADAM17 confirm: 21.1*

How did COc1ccc(OC)c(NC(=O)COC(=O)Cc2ccc(-c3ccccc3)cc2)c1 do in these assays?
ADAM17 inh: 14.9*; FAS TE block: 30.1; GC-A act: 0.8; NPR2 activator: 0.4; ADAM10 inh: 27.7*; ADAM10 confirm: 6.7; ADAM17 ctr: 1.8; ADAM10 ctr: 14.4; ADAM17 confirm: 12.6*

How did CN1C(C(=O)Nc2ccc(OC(F)(F)F)cc2)=CC(c2cccs2)=NS1(=O)=O do in these assays?
ADAM17 inh: 13.3*; FAS TE block: 23.0; GC-A act: -1.4; NPR2 activator: -3.2; ADAM10 inh: 25.6*; ADAM10 confirm: 10.4; ADAM17 ctr: 4.0; ADAM10 ctr: 22.3*; ADAM17 confirm: 16.3*

Results for COCCCN1C(=O)[C@H](CC(=O)N2CCCC2)[C@]2(C(=O)OC)CCCCC=C12 ?
ADAM17 inh: -0.3; GC-A act: -0.2; NPR2 activator: 2.2; ADAM10 inh: -1.6

Results for O=S1(=O)c2c(cccc2N2CCC[C@@H]2CO)O[C@H]2CCN1C2 ?
ADAM17 inh: -1.6; GC-A act: 3.6; NPR2 activator: 2.6; ADAM10 inh: 2.7

Results for CN(Cc1ccccc1)S(=O)(=O)c1ccc(NC(=O)C2CCCCC2C(=O)O)cc1 (centres undefined) ?
ADAM17 inh: -4.1; FAS TE block: -0.9; GC-A act: -0.6; NPR2 activator: -0.6; ADAM10 inh: -16.3

How did CCSc1nsc(NC(=O)Nc2ccccc2F)n1 do in these assays?
ADAM17 inh: 0.7; FAS TE block: 2.2; GC-A act: 7.2; NPR2 activator: 6.7; ADAM10 inh: 8.7

Results for O=C(Nc1ccccc1)OC1CC2CC1[C@H]1CCCCN1[C@H]2Cc1ccccc1 (some centres undefined) ?
ADAM17 inh: 1.5; GC-A act: -20.3; NPR2 activator: -12.5; ADAM10 inh: -3.6

How did COc1cccc(NC(=O)C(Sc2nnc(Nc3ccccc3C)s2)c2ccccc2)c1 (centres undefined) do in these assays?
ADAM17 inh: 14.0*; FAS TE block: 21.2; GC-A act: 2.4; NPR2 activator: -3.8; ADAM10 inh: 32.7*; ADAM10 confirm: 8.7; ADAM17 ctr: 2.5; ADAM10 ctr: 29.2*; ADAM17 confirm: 15.4*

Results for CCOc1cc(/C=C(\C#N)C(=O)Nc2cccc(C(=O)O)c2)ccc1OCc1ccccc1Cl ?
ADAM17 inh: -3.4; FAS TE block: 33.2; GC-A act: 3.8; NPR2 activator: 0.3; ADAM10 inh: -10.8

How did Cc1ccc(NS(=O)(=O)c2ccc(N3CCN(c4ccc(O)cc4)CC3)c([N+](=O)[O-])c2)c(C)c1 do in these assays?
ADAM17 inh: 10.2*; FAS TE block: 9.3; GC-A act: -3.8; NPR2 activator: -2.3; ADAM10 inh: 20.2*; ADAM10 confirm: 5.7; ADAM17 ctr: -0.6; ADAM10 ctr: 32.5*; ADAM17 confirm: 18.8*
